# Paper PMC4336329 (PLoS ONE, 2015)
# Screen size: about 310,000 compounds; about 14,000 (4.5%) showed an effect of 50% or more. The effect is printed as a negative number. This is one part of a sample in which strong results are shown more often than they occur.
# Target: human ether-à-go-go-related gene (hERG) potassium channel (human, UniProt Q12809)
# Assay: primary screen, population patch clamp on CHO cells stably expressing hERG; higher = less effect of the substance
# 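Also: peak tail current of the secondary pulse compared with the same well before compound.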
# human ether-à-go-go-related gene (hERG) potassium channel, sequence (Q12809 whole entry, looked up): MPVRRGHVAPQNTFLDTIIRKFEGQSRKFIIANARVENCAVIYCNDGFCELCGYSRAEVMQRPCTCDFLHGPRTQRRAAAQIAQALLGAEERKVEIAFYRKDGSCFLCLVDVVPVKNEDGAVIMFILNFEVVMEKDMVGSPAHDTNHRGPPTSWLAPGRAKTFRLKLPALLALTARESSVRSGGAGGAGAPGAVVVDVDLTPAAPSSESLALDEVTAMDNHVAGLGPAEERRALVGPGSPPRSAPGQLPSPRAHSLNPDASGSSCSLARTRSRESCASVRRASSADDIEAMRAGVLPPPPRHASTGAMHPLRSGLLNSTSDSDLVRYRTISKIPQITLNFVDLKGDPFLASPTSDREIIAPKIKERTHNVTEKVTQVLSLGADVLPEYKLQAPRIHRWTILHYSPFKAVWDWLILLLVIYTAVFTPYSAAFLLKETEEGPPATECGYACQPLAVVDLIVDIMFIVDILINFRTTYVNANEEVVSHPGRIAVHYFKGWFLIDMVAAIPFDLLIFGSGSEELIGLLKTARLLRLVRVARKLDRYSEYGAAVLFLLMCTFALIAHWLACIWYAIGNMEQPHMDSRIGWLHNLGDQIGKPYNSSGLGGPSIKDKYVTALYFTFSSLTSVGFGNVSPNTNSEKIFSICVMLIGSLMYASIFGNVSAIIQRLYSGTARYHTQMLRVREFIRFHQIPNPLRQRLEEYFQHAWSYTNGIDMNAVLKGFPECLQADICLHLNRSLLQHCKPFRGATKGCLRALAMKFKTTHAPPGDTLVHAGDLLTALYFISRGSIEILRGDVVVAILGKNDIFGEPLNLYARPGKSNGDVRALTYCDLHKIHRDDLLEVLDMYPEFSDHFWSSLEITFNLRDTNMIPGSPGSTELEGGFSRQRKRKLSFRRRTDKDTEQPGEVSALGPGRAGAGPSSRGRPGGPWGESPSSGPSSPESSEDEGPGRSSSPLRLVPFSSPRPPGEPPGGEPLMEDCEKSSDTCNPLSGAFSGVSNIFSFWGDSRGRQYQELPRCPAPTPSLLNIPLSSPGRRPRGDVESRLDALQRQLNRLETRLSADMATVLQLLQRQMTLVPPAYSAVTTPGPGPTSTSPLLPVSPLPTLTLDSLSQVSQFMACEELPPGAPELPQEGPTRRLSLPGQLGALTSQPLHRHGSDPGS
row,Structure (SMILES),"hERG current change (%, negative = inhibition) at 10uM"
1,COCCNC(=O)C(c1ccco1)N(C(=O)Cn1nnc2ccccc21)c1cc(C)ccc1C (stereo not drawn),-4.75%
2,CN1CCCC(OC(=O)c2cc(Cl)cc(Cl)c2)C1.Cl (stereo not drawn),-43.4%
3,c1ccc(N=Nc2ccc3cccccc2-3)cc1,8.38%
4,O=C(c1cccs1)N(Cc1cccc(Cl)c1)C1CCS(=O)(=O)C1 (stereo not drawn),-52%
5,CCOc1ccc(C(=O)N2CCN(c3ccccc3)CC2)cc1OCC,-32.4%
6,O=C(NCCN1CCOCC1)c1ccc(Cl)nc1Cl,-2.02%
7,Cc1ccccc1C(=NCCCN(C)C)c1ccccc1C.Cl,-21.7%
8,CN(C)C1=NC[C@H](Cc2ccccc2)N1CCC1CCCC1,-43.5%
9,CCN1C(=O)c2cccc3c(S(=O)(=O)NCC4CCCO4)ccc1c23 (stereo not drawn),1.95%
10,O=C(Nc1cc(Cl)cc(Cl)c1)c1cccc(OC(F)F)c1,-2.79%
11,COc1ccc(C)cc1NC(=O)C1CCCN1S(=O)(=O)c1ccc2c(c1)CCC(=O)N2 (stereo not drawn),-50.8%
12,CCN(CC)CCn1c2c(c(SCC(=O)Nc3nc4ccc(C)cc4s3)nc1=O)CCC2,-30.4%
13,CCCNC(=O)C12CCC(C)(C(=O)O1)C2(C)C (stereo not drawn),17.2%
14,O=C(Nc1cccc(Cl)c1)OC1CN2CCC1CC2 (stereo not drawn),29.5%
15,Cc1cccc(C(=O)N2CCC(N3CCC(C(=O)N4CCOCC4)CC3)CC2)c1,-9.81%
16,Cc1ccc(S(=O)(=O)N(C)C)cc1NC(=O)C1Cc2ccccc2CN1C(=O)c1ccco1 (stereo not drawn),-9.91%
17,CS(=O)(=O)Nc1ccc(C2=NN(C(=O)c3ccco3)C(c3ccccc3F)C2)cc1 (stereo not drawn),-78.2%
18,O=C(Cc1ccc(Cl)cc1Cl)NCC1(N2CCOCC2)CCCCC1,5.44%
19,C[C@@H](C(=O)O)[C@@H]1C[C@@]1(C)[C@@H](NC(=O)OCc1ccccc1)c1ccccc1,16.8%
20,Cc1cccc(C)c1NC(=O)CN1CCN(CC(=O)c2cc(C)n(C3CC3)c2C)CC1,-12.4%
21,COc1ccc(CCCC(=O)Nc2cc(C)ccc2OC)cc1,-14.2%
22,CCCN1C2CCCC1CC(NC(=S)Nc1cccc(C)c1)C2 (stereo not drawn),-44.5%
23,O=C(COc1ccccc1)c1cn(Cc2ccccc2)c2ccccc12,7.62%
24,O=C(NCC(=O)N1CCN(Cc2ccccc2)CC1)c1ccc(Br)cc1,-53.5%

row,Structure (SMILES),"hERG current change (%, negative = inhibition) at 10uM"
1,CC1CCC(NCCNC(=O)c2ccco2)CC1 (stereo not drawn),11.8%
2,COc1cc(/C=N\NC(=O)c2cccnc2)ccc1OC(=O)c1ccccc1Cl,-7.3%
3,COc1ccc(S(=O)(=O)N2CCCCCC2)cc1C(=O)OCC(=O)NC(C)(C)C,-17.5%
4,CCOC(=O)c1cnc(-n2nc(C)cc2C)nc1NC1CCCC1,-26.2%
5,Cn1c(SCc2nnc(-c3ccc(F)cc3)o2)nnc1C1COc2ccccc2O1 (stereo not drawn),-60.9%
6,COc1cc(C(=O)N2CCN(c3ncnc4sc(C)c(C)c34)CC2)cc(OC)c1OC,-47.2%
7,CC(=O)Oc1ccc(/C=C(\NC(=O)c2ccco2)C(=O)NCc2ccccc2)cc1,-68.3%
8,COc1ccc(NC(=O)C(=O)NNC(=O)COc2ccc(Cl)cc2)c(OC)c1,10.5%
9,COc1ccc(C(=O)C2CCCN(Cc3ccc4nonc4c3)C2)cc1OC (stereo not drawn),-67.4%
10,CCCc1nc2ccc(NC(=O)c3cccs3)cc2c(=O)n1Cc1ccccc1Cl,1.8%
11,CC(c1nnc(SCC(=O)NC(=O)NCc2ccco2)n1-c1ccc(Cl)cc1)N(C)C (stereo not drawn),-8.66%
12,FC(F)(F)c1ccc(-c2csc(-c3ccno3)n2)cc1,1.72%
13,C=CCn1cccc(C(=O)Nc2ccc(C)c(Cl)c2)c1=O,10%
14,CC(C)n1c(N2CCN(C(=O)Nc3ccc(F)cc3F)CC2)nc2ccccc21,-26.3%
15,CN(C)CCCN(C(=O)c1sc2ccccc2c1Cl)c1nc2c(F)cccc2s1.Cl,-61.9%
16,CCOc1ccc(OCCN2CCCCC2)cc1.O=C(O)C(=O)O,-21.7%
17,O=C(CSc1nnc(-c2ccccc2Br)o1)Nc1cccc2ccccc12,5.79%
18,c1ccc(Cn2c(CNc3nc4ccccc4n3CCN3CCCCC3)nc3ccccc32)cc1,-68.5%
19,O=C(CCCN1C(=O)/C(=C/c2ccccc2)SC1=S)Nc1cccc(O)c1,2.17%
20,Cc1nn2cnc3sc4c(c3c2nc1=O)CCCC4,-3.17%
21,Cc1cc(NC(=O)Nc2ccc(Cl)c(Cl)c2)n(-c2ccccc2)n1,13.9%
22,CN(C)S(=O)(=O)c1ccc(Cl)c(NC(=O)CN2CCCCCC2)c1,-24.6%
23,O=C1OC(CC(=O)N(Cc2nnc(-c3ccccc3Cl)o2)C2CC2)c2ccccc21 (stereo not drawn),-40.3%
24,CCOc1ccc(CN2CCNC(=O)C2CC(=O)NCCCC2CCCC2)cc1 (stereo not drawn),-34.1%

row,Structure (SMILES),"hERG current change (%, negative = inhibition) at 10uM"
1,O=C(c1ccco1)N1CCN(C(c2coc3ccc(Cl)cc3c2=O)c2nnnn2C2CCCC2)CC1 (stereo not drawn),-55.6%
2,O=C(O)CC(c1cccc(C(F)(F)F)c1)N1CCS(=O)(=O)CC1 (stereo not drawn),2.42%
3,COc1ccc(-n2cc(CN[C@H]3CCCCNC3=O)c(-c3cccc(F)c3)n2)cc1,-64.1%
4,CC(=O)N1c2ccc(S(=O)(=O)N3CCC(C(=O)NCc4ccc(N(C)C)cc4)CC3)cc2CC1C (stereo not drawn),18.8%
5,COc1ccc(C(=O)Nc2ccc(N3CCCCC3)cc2)cc1Br,-8.48%
6,CCn1ccnc1CN1CCCC(C(=O)c2ccc3cc(OC)ccc3c2)C1 (stereo not drawn),-70.6%
7,CCOC(=O)c1oc2cccc(O)c2c1C,-7.22%
8,CCN1/C(=C2\C(=O)N(C)C(=S)N2C)C=Cc2cc(C)ccc21,-33.4%
9,CCOP(=O)(O)c1ccccc1OCCCCCOc1ccccc1P(=O)(O)OCC,14.5%
10,CCN(CC(=O)NCc1ccc(Cl)cc1)C(=O)CSc1cccc(C(F)(F)F)c1,-23.3%
11,CSCCOC(=O)c1[nH]c2c(c1C)C(=O)CC(c1ccco1)C2 (stereo not drawn),-1.18%
12,CN(C)CCNc1ncnc2ccccc12.Cl,7.66%
13,NNC(=O)CN1C(c2ccccc2)=Nc2ccc(Br)cc2C1c1ccccc1 (stereo not drawn),-20%
14,CC(C)C[C@H](NC(=O)C1CC(=O)N(c2ccc(F)cc2)C1)C(=O)N1CCCCC1 (stereo partly drawn),-0.716%
15,CCOC(=O)CNC(=O)CSc1nc2cccnc2n1C,7.54%
16,COC(=O)CSc1nnc(-c2cccs2)n1-c1ccc(Cl)cc1,-60.4%
17,Cn1cc(CN2CCN(Cc3ccccc3)C(CCO)C2)c(-c2ccccc2)n1 (stereo not drawn),-37.9%
18,O=C(NCCNC1CCC(c2ccccc2)CC1)c1cccs1 (stereo not drawn),-35.2%
19,Cc1ccccc1-n1nnnc1SCC(=O)NCC1(N2CCOCC2)CCCCC1,-24.9%
20,Cc1ccnc(NS(=O)(=O)c2ccc(NS(=O)(=O)Cc3ccccc3)cc2)n1,9.43%
21,O=C(c1ccco1)N1N=C(c2ccc(Br)cc2)CC1c1ccco1 (stereo not drawn),18.5%
22,CC(Nc1nc(-c2cccc(Br)c2)cs1)c1nc2cc(Cl)c(N3CCCCC3)cc2n1CCOCCO (stereo not drawn),-19.1%
23,CCCCCN(C(=O)CCC(=O)OCc1ccc(Cl)cc1Cl)c1c(N)n(CCCC)c(=O)[nH]c1=O,-50.1%
24,CCOc1ccccc1NC(=O)C(Sc1nnc2ccccn12)c1ccccc1 (stereo not drawn),-12.5%

row,Structure (SMILES),"hERG current change (%, negative = inhibition) at 10uM"
1,CCOC(=O)C1(Cc2cccc(OC)c2)CCN(Cc2ccccc2)CC1,-40.3%
2,O=C(CN1CCOCC1)NCc1ccccc1,17.4%
3,O=C(c1ccccc1)c1cccn1CC(=O)N1CCN(c2ccccc2)CC1,-9.33%
4,CCOC(=O)C1(Cc2ccccc2)CCCN(C(=O)c2cn[nH]c2)C1 (stereo not drawn),13.4%
5,CC1(C)Cc2c(C#N)c(NCc3ccco3)nc(-c3ccco3)c2CO1,-8.94%
6,CCC(C)(C)C1CCC(=NNC(=O)c2ccoc2C)CC1 (stereo not drawn),6.38%
7,C[n+]1ccccc1/C=N/O.[Cl-],17.3%
8,O=C(c1ccco1)N1CCN(C(=O)C2CC(=O)N(c3ccc(Cl)cc3)C2)CC1 (stereo not drawn),-75.4%
9,O=C1C2C3C=CC(C3)C2C(=O)N1c1n[nH]c(-c2cccnc2)n1 (stereo not drawn),11.1%
10,CCN(CC)C(=O)C1CCC(C)(C(=O)O)C1(C)C (stereo not drawn),3.91%
11,CN(C)/C=C1\NC(=S)N(c2ccccc2)C1=O,28.4%
12,O=C(N/N=C/c1ccc2c(c1)OCO2)c1ccc(Cl)cc1Cl,20.3%
13,Fc1ccc(C2C3=C(Nc4ncnn42)c2ccccc2OC3c2ccncc2)cc1 (stereo not drawn),-60.4%
14,CN(C)CCNC(=O)c1cc2c(s1)-c1ccccc1OC2,-67.2%
15,Cc1ccc2sc(NNC(=O)c3cc(-c4cccs4)nc4ccccc34)nc2c1C,16.3%
16,Cl.Nc1nc(N2CCN(C(=O)c3ccco3)CC2)nc2ccccc12,-49.4%
17,CC(OC(=O)c1snc(C(=O)NC2CCCCC2)c1N)C(=O)NC1CCCCC1 (stereo not drawn),-3.99%
18,Cc1ccc(S(=O)(=O)N2CCCC(C)C2)cc1 (stereo not drawn),12.9%
19,C/C(Cn1cnc([N+](=O)[O-])n1)=N/NC(=O)COc1c(Cl)cc(Cl)cc1Cl,-31.4%
20,Cc1ccc2cc(/C=N/NC(=O)c3ccccc3[N+](=O)[O-])c(Cl)nc2c1,-5.33%
21,CCOCCCNC(=S)N1C2CCC1CC(NC(=O)Nc1ccc(C(=O)OCC)cc1)C2 (stereo not drawn),13.7%
